Screening data deposited in PubChem by several laboratories.
Compounds with a hit are over-represented: about 8.7% of the library has one in this group of screens.
PostGolgi ctrl – yeast control strain growth, post-Golgi counter-screen; efflux-deficient yeast background strain, growth absorbance A615, 16 h; inhibition, % at 10 µM; 98,000 compounds, 5% hits
TNAP act mid DEA – human TNAP activation, intermediate phosphate acceptor; P05186; purified TNAP, CDP-star luminescence, 100 mM DEA, 30 min; stronger effect = higher value; scale: 0 levamisole-inhibited, 1 vehicle-only enzyme; activation factor at 20 µM; 64,000 tested, under 10 active; AID 813;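 active means activation factor of at least 2 at 20 µM, relative to controls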
DAT uptake mod – modulates human dopamine transporter uptake under cocaine | Q01959 | LLC-PK1 hDAT cells, [14C]-dopamine uptake with cocaine IC80; actives deviate in either direction | B-score at 10 µM | 110,000 compounds, 1.3% hits;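 active means Z score or B-score, a plate-position-corrected score, falls beyond the plate's 99.7% confidence bounds, in either direction; inactive means both scores lie inside the 99.7% bounds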
Smad3 FoxH1 inh – Smad3 (human) transcription factor binding inhibition | P84022 | TR-FRET Smad3/Dy647-FoxH1 peptide binding, europium anti-His | inhibition, % at 25 µM | 88,000 compounds, 0.29% hits | AID 630;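 active means compounds that reduce the energy-transfer binding signal between the protein and its labelled peptide by more than half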
Cav32 inh – blocks human Cav3.2 T-type calcium channel | O95180 | Cav3.2-expressing cells, Fluo-4 calcium fluorescence FDSS; stronger effect = lower value | B-score at 10 µM | 100,000 compounds, 4% hits | AID 449739;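 active means single-dose well whose peak fluorescence ratio is a statistical outlier from its plate by either plate-standardised score or position-corrected B-score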
PostGolgi yeast – growth inhibition of a yeast mutant, post-Golgi transport screen. inhibition, % at 10 µM. post-Golgi transport phenotypic cell assay. 98,000 compounds, 0.9% hits;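 further: yeast cells grown in 1536-well plates; yeast grown about 18 h at 30C before absorbance read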
Each line names hits and unclear results; the compound was inactive in the other large screens. Unless noted, no stated cut-off is given here; in the data, active means inhibition above about 30%; inactive means the rest.

NS(=O)(=O)c1ccc(NC(=O)CSc2nnc(Cc3cccs3)n2-c2ccccc2)cc1	PostGolgi ctrl 34
O=C(c1ccc(Cl)s1)N1CCc2ccccc21	none
O=C(CSc1nc2c(cnn2-c2ccccc2)c(=O)[nH]1)N1CCOCC1	none
COc1ccc(C(=O)Cn2c(Br)nc3c2c(=O)n(C)c(=O)n3C)cc1OC	none
CO/N=C/c1ccc(Sc2ccccc2N)c([N+](=O)[O-])c1	PostGolgi ctrl 32 (no result: TNAP act mid DEA)
CNC(=S)N1N=C(c2ccc(C)cc2)CC1c1ccc(Cl)cc1 (stereo not given)	PostGolgi ctrl 44, Cav32 inh -6.2 (no result: TNAP act mid DEA)
O=C(Nc1ccccc1)N(CCc1ccncc1)C1CCCCC1	none (no result: PostGolgi ctrl, PostGolgi yeast)
CCc1cc(-c2n[nH]c(C)c2Oc2ccc(C(C)C)cc2)c(O)cc1O	PostGolgi ctrl 87 (no result: TNAP act mid DEA)
CCCCn1c(SCC(=O)NCc2ccccc2)nc2ccc(N3CCOCC3)cc2c1=O	PostGolgi ctrl 35
CC(=O)NCCc1ccc(S(=O)(=O)Nc2cccnc2)cc1	PostGolgi ctrl 33
COc1ccc(CCNC(=O)CSc2cn(Cc3cccc(C)c3)c3ccccc23)cc1OC	Cav32 inh -4.3 (no result: PostGolgi ctrl, TNAP act mid DEA, Smad3 FoxH1 inh, PostGolgi yeast)
C/C(CC(=O)Nc1ccccc1[N+](=O)[O-])=N\NC(=O)COc1ccccc1C	none (no result: TNAP act mid DEA, Smad3 FoxH1 inh)
CCc1nc2oc3cc(OC)ccc3c(=O)c2c(=O)n1Cc1ccco1	none
CC(=O)C1=C(O)C(=O)N(C2CCCCC2)C1c1ccccc1 (stereo not given)	none (no result: PostGolgi ctrl, PostGolgi yeast)
CS(=O)(=O)N(CC(=O)NCc1ccc2c(c1)OCO2)c1ccc(Cl)cc1	none (no result: DAT uptake mod, Cav32 inh)
CC(C)C(=O)N1CCN(c2ccccc2NC(=O)Cc2ccc(Cl)cc2)CC1	Cav32 inh -4.98
COc1ccc(NC(=O)c2ccc(-n3nc(C)cc3C)cc2)cc1OC	none (no result: TNAP act mid DEA)
CCOc1ccc(N2CC(C(=O)NCc3cccc(C)c3)CC2=O)cc1 (stereo not given)	none
Cc1ccc(S(=O)(=O)N(C)CC(=O)OCc2nnc(-c3ccccc3)o2)cc1	none
COC(=O)c1ccccc1NC(=O)CN1CCC(n2nnc3cc(C(F)(F)F)ccc32)CC1	none (no result: TNAP act mid DEA, DAT uptake mod, Smad3 FoxH1 inh, Cav32 inh)
CCn1c(N2CCN(CC(=O)c3ccc(OC)cc3)CC2)nc2ccccc21	DAT uptake mod -7.62
O=C(Nc1ccc(Cl)cc1Cl)C1CCC(=O)N1Cc1ccccc1Cl (stereo not given)	none (no result: TNAP act mid DEA, Smad3 FoxH1 inh, Cav32 inh)
CCOC(=O)c1c(NC(=O)c2ccnn2C)sc(C)c1C	none (no result: PostGolgi ctrl, TNAP act mid DEA, PostGolgi yeast)
Nc1[nH]c(=S)[nH]c(=O)c1N=Nc1c(Br)cc(S(N)(=O)=O)cc1Br	Smad3 FoxH1 inh 54 (no result: PostGolgi ctrl, TNAP act mid DEA, DAT uptake mod, Cav32 inh, PostGolgi yeast)
Cc1ccccc1C1C(C#N)=C2NC(=O)c3c(sc4c3CCCCC4)N2C2=C1C(=O)CC(C)(C)C2 (stereo not given)	PostGolgi ctrl 40.9 (no result: TNAP act mid DEA, DAT uptake mod, Smad3 FoxH1 inh, Cav32 inh)
Cc1ccc(COc2coc(CO)cc2=O)cc1	none (no result: TNAP act mid DEA, Smad3 FoxH1 inh)
CCC(=O)NC1(C(F)(F)F)C(=O)Nc2c1c(=O)n(C)c(=O)n2C (stereo not given)	Cav32 inh 2.89 (no result: Smad3 FoxH1 inh)
Cc1ccc2cc(CN(Cc3nnnn3C3CCCCC3)CC3CCCO3)c(=O)[nH]c2c1 (stereo not given)	Cav32 inh -2.64
CCc1oc(C(=O)O)cc1COC	PostGolgi ctrl 33
CCOC(=O)C(=CNc1cccc(C)c1C)C(=O)OCC	DAT uptake mod 6.1 (no result: TNAP act mid DEA, Smad3 FoxH1 inh)
COc1cccc(=O)c2c(C)n(-c3cc(C)cc(C)c3)c(C)c12	PostGolgi ctrl 47, Cav32 inh -5.1 (no result: TNAP act mid DEA, Smad3 FoxH1 inh)
O=C1N[C@@H](Cc2cnc[nH]2)C(=O)N2CCC[C@@H]12	none (no result: PostGolgi ctrl, Cav32 inh, PostGolgi yeast)
COc1cc2c(C(=O)N3CCN(c4ccccc4)CC3)c(C)oc2cc1Br	PostGolgi ctrl 35
CCC(=O)N1CCN(c2ccccc2NC(=O)Cc2ccccc2)CC1	Cav32 inh -4.98
CCOc1cc(C2NC(=O)NC(C)=C2C(=O)OCc2ccccc2)ccc1O (stereo not given)	none
Cc1ccc(O)c(NC(=O)c2cccc(NC(=O)c3ccco3)c2)c1	none
COc1ccc(NC(=O)c2cnn3c(C(F)(F)F)cc(-c4ccco4)nc23)cc1OC	none
CCCC(=O)Nc1cc(=O)n(C)c(=O)n1C	none (no result: Cav32 inh)
CNC(=S)N1N=C(c2ccc(C)cc2)CC1c1ccc(Br)cc1 (stereo not given)	PostGolgi ctrl 35, Cav32 inh -6.3 (no result: TNAP act mid DEA)
C[C@H]1O[C@@H](O[C@H]2[C@@H](O)C[C@H](O[C@H]3[C@@H](O)C[C@H](O[C@H]4CC[C@@]5(C)[C@H](CC[C@@H]6[C@@H]5C[C@@H](O)[C@]5(C)[C@@H](C7=CC(=O)OC7)CC[C@]65O)C4)O[C@@H]3C)O[C@@H]2C)C[C@H](O)[C@@H]1O	DAT uptake mod -6.2 (no result: PostGolgi ctrl, TNAP act mid DEA, Smad3 FoxH1 inh, PostGolgi yeast)
Cc1ccc(C(=O)Nc2onc(C)c2C#N)cc1	none (no result: TNAP act mid DEA, Smad3 FoxH1 inh)
CC1CC1C(=O)Nc1nc(-c2ccccc2)cs1 (stereo not given)	Cav32 inh -4 (no result: TNAP act mid DEA)
CC(C)c1[nH]nc2c1C(Cc1ccccc1)C(C#N)=C(N)O2 (stereo not given)	Cav32 inh -8.63
O=C(O)CCCCCN1C(=O)c2ccc(C(=O)O)cc2C1=O	none
O=C(CSc1ncn(-c2ccccc2)n1)Nc1ccc2c(c1)OCO2	none
CCNC(=O)CN(CCc1ccccc1)S(C)(=O)=O	none
O=C(O)CC(NC(=O)OCc1ccccc1)c1ccc(Br)cc1 (stereo not given)	none (no result: TNAP act mid DEA)
Oc1c(CN2CCCCC2)cc(COCc2ccccc2)c2cccnc12	none (no result: Smad3 FoxH1 inh)
CCOc1ccc(NC(=O)C2CC(=O)NC(N3CCc4ccccc43)=N2)cc1 (stereo not given)	none
CCOC(=O)c1sc(NC(=O)c2cccnc2)c(C#N)c1C	none (no result: TNAP act mid DEA, Smad3 FoxH1 inh)
N#CC1=C(N)NC(SCc2ccc(Br)cc2)=C(C#N)C12CCCCC2	none (no result: PostGolgi ctrl, TNAP act mid DEA, DAT uptake mod, Cav32 inh, PostGolgi yeast)
CCS(=O)(=O)CCn1c([N+](=O)[O-])cnc1C	none (no result: PostGolgi ctrl, PostGolgi yeast)
CCc1nnc(NC(=O)CSc2nnc(CNc3ccc(Cl)cc3)o2)s1	Cav32 inh -4
CCOc1cc(S(=O)(=O)N2CC=C(c3ccc(F)cc3)CC2)c(OCC)cc1-n1cnnn1	PostGolgi ctrl 101
O=C(CSc1nc2ccccc2c(=O)n1Cc1ccco1)N1CCN(c2ccccc2)CC1	PostGolgi ctrl 36, Cav32 inh -4.9
COc1ccc(S(=O)(=O)N2CCCN(Cc3cccc(F)c3)CC2)cc1	PostGolgi ctrl 45
O=S(=O)(NCC(c1cccnc1)N1CCN(c2ccc(F)cc2)CC1)c1cccs1 (stereo not given)	PostGolgi ctrl 55, PostGolgi yeast 78
CCOC(=O)Cc1csc(NC(=O)CSc2nnnn2-c2ccc(F)cc2)n1	Cav32 inh -4.5
COC(=O)CNC(c1ccccc1)c1cc(Br)ccc1NC(=O)OCc1ccccc1 (stereo not given)	Cav32 inh -9.4 (no result: TNAP act mid DEA, Smad3 FoxH1 inh)
Cc1cccc(C(=O)/C=C2/c3ccccc3CC(C)(C)N2C)c1	Cav32 inh -4.25 (no result: TNAP act mid DEA, Smad3 FoxH1 inh)
